What all share (experiment): NCI-60 one-dose screen, 48 h (100 = growth as untreated, 0 = no growth, -100 = all killed)
What all share (settings): 10 µM unless noted

Experiment [1] deals with NCI-H23 lung.
For experiment [2], the system named is NCI-H226 lung.
Experiment [3] deals with NCI-H322M lung.
Experiment [4] relates to HOP-62 NSCLC.
Experiment [5] relates to NCI-H460 lung.
Experiment [6] deals with HOP-92 NSCLC.
Experiment [7] concerns NCI-H522 lung.
Experiment [8] has as its system A549/ATCC NSCLC.
Experiment [9] relates to 786-0 renal.
In experiment [10] the test system is COLO 205 colon.

This is part of a sample that, as a whole, favours compounds with a hit. Of some 83,000 tested, about 20% had one in any assay.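 Step 1: grow cells in 96-well plates. Step 2: add test compound at a single concentration. Step 3: incubate 48 h. Step 4: record percent growth.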 Unmarked numbers belong to inactive results. Active and inactive are the calls of the source. The calls were made as follows: active = growth percent below 10; inactive = the rest.

In the case of `Cc1[nH]n(C(N)=S)c(=O)c1N=Nc1ccc(S(=O)(=O)Nc2ccncn2)cc1`, the growth in experiment [1] was 102%; in experiment [2], 93.4%; in experiment [3], 128%; in experiment [4], 103%; in experiment [5], 100%; in experiment [6] it was 16.4%. Besides, the growth was 99.7% in experiment [7], 101% in [8], 103% in experiment [9] and 112% in experiment [10].

For the compound `Cc1nn(-c2nc3ccccc3[nH]2)c2c1C(c1ccc(O)cc1)CC(=O)N2` (stereo not given), the growth in [1] is 74.9%; in experiment [2], 96.9%; in experiment [3], 104%; in experiment [4], 93.1%; in [5], 57.4%; in [6] it was 99.3%. Also, the growth was 52% in [7], 61.3% in experiment [8], 115% in [9] and 103% in experiment [10].

`C[C@@H](NC(=O)c1ncnc(N)c1Cl)c1ncc(C(=O)Nc2cc(C(F)(F)F)c(Cl)cn2)s1`: the growth is 59.8% in [1]; 78.6% in [2]; 80.9% in experiment [3]; 63.1% in experiment [4]; 71.6% in [5]; 64.1% in experiment [6]. Besides, the growth is 46% in experiment [7], 53.2% in experiment [8], 110% in [9] and 13.2% in experiment [10].

Turning to `COc1ccc(-c2cnc(-c3ccc(Cl)cc3)[nH]2)cc1OC`, the growth in experiment [1] was 99.2%; in experiment [2] it was 88.3%; in experiment [3] it was 120%; in experiment [4], 94.3%; in experiment [5], 100%; in experiment [6] it was 25.8%. The growth in experiment [7] was 105%; in experiment [8], 105%; in experiment [9] it was 100%; in experiment [10] it was 98.7%.

As for `Cc1cc(C(O)CN(C)C)cc2c1ccc1cc(C(C)C)ccc12` (stereo not given), the growth in [1] was 30.1%; in [2], 33.6%; in [3], -10.1% (active); in experiment [4] it was 50.2%; in experiment [5] it was -35.7% (active); in experiment [6], 5.86% (active). Also, the growth in experiment [7] was -25% (active); in experiment [8], 32.9%; in [9] it was 14.5%; in experiment [10], -78.1% (active).

Turning to `CCCCCCCC(=O)SCC/C=C/[C@@H]1CC(=O)NCc2nc(co2)C2=N[C@@](C)(CS2)C(=O)N[C@@H](C(C)C)C(=O)O1`, the growth in experiment [1] was -2.47% (active); in experiment [2], -10.4% (active); in experiment [3] it was -18.5% (active); in [4] it was -6.6% (active); in experiment [5], 3.41% (active); in experiment [6], -15.5% (active). Moreover, the growth was -10.2% (active) in [7], -2.81% (active) in experiment [8], 10.2% in [9] and -41.3% (active) in experiment [10].

In the case of `C=CCCCC(=O)CCC(=O)OCC1O[C@@H](O[C@@H]2C(O)[C@@H](OC(C)=O)C(C)O[C@H]2O[C@H](CC=C)CCCCC)C(O)[C@@H](OC(=O)/C(C)=C/C)[C@@H]1OC(=O)/C=C/c1ccccc1` (stereo not given in full), the growth in experiment [1] was 35.3%; in experiment [2], 9.34% (active); in experiment [3], 39.6%; in experiment [4], 9.18% (active); in experiment [5], 10.6%; in experiment [6], 0.347% (active). In addition, the growth was 34.8% in experiment [7], 24.6% in experiment [8], 18.9% in [9] and -8.37% (active) in experiment [10].

On to `CS(=O)(=O)N1CCc2c(-c3cnc(N)nc3)nc(N3CCOCC3)nc21`, for which the growth is 22.9% in experiment [1]; 5.8% (active) in [2]; -12.9% (active) in experiment [3]; 4.78% (active) in experiment [4]; 10% in experiment [5]; -22.5% (active) in experiment [6]. Also, the growth in [7] is 10.5%; in experiment [8], -0.665% (active); in [9], -13.7% (active); in [10] it was -6.6% (active).

As to `N#Cc1c(-c2ccc(Cl)cc2)csc1NC(=O)Nc1cccc(C(F)(F)F)c1`, the growth in experiment [1] was -8.85% (active); in experiment [2] it was 17.6%; in experiment [3], 31.5%; in [4] it was 18.4%; in experiment [5], 5.61% (active); in experiment [6], -4.85% (active). Besides, the growth was -9.41% (active) in experiment [7], 11.4% in experiment [8], 22.9% in experiment [9] and -0.881% (active) in experiment [10].

With `CC(=O)C1CC(C)CCC1C(C)C` (stereo not given), the growth in experiment [1] is 78.7%; in experiment [2], 105%; in experiment [3], 102%; in experiment [4], 107%; in experiment [5], 98.4%; in experiment [6], 47.4%. Moreover, the growth in experiment [7] is 82.8%; in experiment [8], 106%; in experiment [9] it was 105%; in [10], 122%.

As to `CCCc1cc2cc(-n3nc(C)c4c3CC(C)(C)CC4=O)cc(NC3CCC(O)CC3)c2c(=O)[nH]1` (stereo not given), the growth in experiment [1] was 29.8%; in [2] it was 33.8%; in [3], 58.2%; in [4], 28.5%; in [5] it was 17.6%; in experiment [6], -25.7% (active). In addition, the growth in [7] was 40.8%; in experiment [8], 21%; in [9], 26.1%; in [10], -10.1% (active).

As to `O=C(Cc1ccc(/C=C/C(=O)c2ncc[nH]2)cc1)Nc1ccc(Br)cc1`, the growth is 34.8% in experiment [1]; 46.5% in [2]; 58.1% in experiment [3]; 3.97% (active) in experiment [4]; -3.31% (active) in experiment [5]; 77.4% in experiment [6]. Besides, the growth in [7] is 13.2%; in [8], 39.4%; in experiment [9] it was -27% (active); in [10], 20.7%.

In the case of `CC(=O)C1=C(C)NC(SCc2nnc(-c3ccc(C)cc3)o2)=NC1c1ccc(F)cc1` (stereo not given), the growth in [1] was 95.2%; in experiment [2], 89.6%; in [3], 92.8%; in [4] it was 95.2%; in [5], 106%; in experiment [6], 96.4%. For the same compound, the growth in experiment [7] is 85.9%; in [8], 91.2%; in [9] it was 84.6%; in experiment [10], 115%.

(Values after PubChem BioAssay (NCI).)
